A selection: hits, their analogues and other compounds. The true share with any hit is near 6.2%.
NR3A LBD binder: binders of NR3A ligand-binding domain, primary screen, biophysical, differential scanning fluorimetry, uHTS | Glutamate receptor ionotropic, NMDA 3A (GRIN3A) ligand-binding domain | NR3A LBD differential scanning fluorimetry, Tm shift; 0% = protein alone, 100% = glycine-bound protein | Tm shift relative to glycine control, % at 25 µM | AID 1259313, 2017 | actives 2.5% (n = 340,000);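 active means melting temperature shift of at least 10% of the positive control shift, at one fixed dose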
NTR1 ag: agonists of human NTR1, primary screen, imaging, U2OS cells, beta-arrestin-GFP, high content. Neurotensin receptor type 1 (Homo sapiens), P30989. NTR1-U2OS beta-arrestin-GFP spot imaging, agonist mode. activation, % at 20 µM. actives 0.17% (n = 330,000);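 active means activation at or above 40% of the spot to cytoplasm intensity ratio, with at least 20 cells analyzed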;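 further: 0% = DMSO without peptide and 100% = 100 nM NTR1 peptide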
Target sequence (P30989 whole entry, looked up): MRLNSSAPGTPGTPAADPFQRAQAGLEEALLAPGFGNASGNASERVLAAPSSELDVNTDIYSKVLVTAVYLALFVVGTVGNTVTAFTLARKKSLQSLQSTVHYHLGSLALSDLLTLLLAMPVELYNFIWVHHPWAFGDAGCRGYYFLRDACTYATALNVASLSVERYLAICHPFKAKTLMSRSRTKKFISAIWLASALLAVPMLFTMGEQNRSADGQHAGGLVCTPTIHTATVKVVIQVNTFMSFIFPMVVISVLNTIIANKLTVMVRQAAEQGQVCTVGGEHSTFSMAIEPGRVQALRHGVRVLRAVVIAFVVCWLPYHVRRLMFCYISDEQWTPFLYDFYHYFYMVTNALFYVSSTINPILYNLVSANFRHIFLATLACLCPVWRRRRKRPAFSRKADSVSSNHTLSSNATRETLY
AI-2 QS modul: Vibrio harveyi AI-2 quorum sensing modulators, primary screen, JMH597 strain, luminescence/OD600 ratio | Vibrio harveyi JMH597 AI-2 luminescence/OD600 ratio, 9 h; active compounds read low; strain lacks LuxN and CqsS sensors; 0 = neutral-control median | activity change, % at 7.5 µM | AID 2094, 2009 | actives 0.4% (n = 300,000); in the data active means activity change below about -75%, passing the limit was not always enough;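 further: luminescence divided by OD600 gain over 9 h not by final OD600 alone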
SUMO Mot1 rescue: yeast Mot1-301 growth rescue at high temperature, primary screen, SUMOylation pathway inhibitor project, S. cerevisiae, ATP luminescence, 38.5C; S. cerevisiae Mot1-301 growth rescue; percent above DMSO median, 100 means doubled; growth rescue, % at 18.8 µM; actives 1% (n = 320,000); AID 2716, 2010;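 active means every valid replicate shows activation above 250% relative to neutral control wells; inactive means the rest, any valid replicate at or below 250%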;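 further: OY570 slx delta 5 strain wells were the positive control but not used for scaling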
AHR activator: AHR activators, primary screen, cell-based, luminescence, luciferase reporter, human; AHR-responsive luciferase reporter cells; activation, % at 5 µM; actives 2.5% (n = 320,000); in the data active means activation above about 47%;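 further: 0% = vehicle wells and 100% = reference agonist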
H9c2 protect: cardioprotection against H2O2-induced cell death, primary screen, uHTS, H9c2 cells, ATPLite luminescence | H9c2 cardiomyocytes, H2O2 injury protection, 2 h | protection from H2O2 cell death, % at 20 µM | actives 0.63% (n = 360,000);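 active means compounds giving at least 50% protection of heart cells from peroxide-induced death in the single-dose screen, raw or plate-pattern-corrected value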;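 further: 0% = DMSO wells with peroxide and 100% = DMSO wells without peroxide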
An asterisk follows results filed as active.

Screening O=C(Nc1cccc([N+](=O)[O-])c1)c1ccc2ccccc2c1O returned NR3A LBD binder 26*, NTR1 ag 6, AI-2 QS modul 18, SUMO Mot1 rescue 6, AHR activator 1 and H9c2 protect -23.
`CCN(CC)c1ncnc2c1[nH]c1ccccc12` gave NR3A LBD binder -1, NTR1 ag 0, AI-2 QS modul 11, SUMO Mot1 rescue 3, AHR activator 65* and H9c2 protect -13.
O=C(CN(CCc1ccccc1)Cc1ccccc1)Oc1ccccc1P(=O)(O)O was read as NR3A LBD binder -1, NTR1 ag 2, AI-2 QS modul 17, SUMO Mot1 rescue 196, AHR activator 0 and H9c2 protect 3.
O=C(O)c1ccc(COc2ccccc2C=C2C(=O)c3ccccc3C2=O)cc1 was read as NR3A LBD binder 29*, NTR1 ag 1, AI-2 QS modul 22, SUMO Mot1 rescue -26, AHR activator 11 and H9c2 protect 14.
Cc1nc(/N=C(\N)NC(=O)c2ccccc2)nc2ccccc12 was read as NR3A LBD binder -4, NTR1 ag 5, AI-2 QS modul 26, SUMO Mot1 rescue 10, AHR activator 63* and H9c2 protect -2.
`C=C1C(=O)OCC2C(C(=O)O)=CC3C(C)C(C)=CC123` (stereo not given) gave H9c2 protect -3.
Cc1ccc(S(=O)(=O)NN=CC2(c3ccccc3)CC2)cc1 was read as H9c2 protect -5.
CCOC(=O)C[C@H]1c2ccccc2S(=O)(=O)N1Cc1ccc(Cl)cc1 was read as NR3A LBD binder 13*, NTR1 ag -1, AI-2 QS modul 18, SUMO Mot1 rescue 16, AHR activator 0 and H9c2 protect -16.
`Cc1c(/C=N/NC(=O)CNc2ccccc2)c2ccccn2c1C(=O)c1ccc(Cl)cc1` gave NR3A LBD binder 6, NTR1 ag 8, AI-2 QS modul 24, SUMO Mot1 rescue -7, AHR activator 17 and H9c2 protect 23.
Screening CCCCC(=O)N1C/C=C\C(c2ccc(OC)cc2)N(Cc2ccc(F)cc2)C(=O)[C@H]1Cc1ccccc1 (stereo not given in full) returned NR3A LBD binder -2, NTR1 ag 5, AI-2 QS modul 17, SUMO Mot1 rescue -15, AHR activator 2 and H9c2 protect -7.
Screening Cc1ccc(NC(=O)c2cc(-c3ccc(C)c(C)c3O)n[nH]2)cc1C returned NR3A LBD binder 35*, NTR1 ag 1, AI-2 QS modul -8, SUMO Mot1 rescue -9, AHR activator -2 and H9c2 protect -7.
CC(C)c1ccc(NC(=O)c2ccc(NC3=NC4CS(=O)(=O)CC4S3)cc2)cc1 (stereo not given) was read as NR3A LBD binder 16*, NTR1 ag 2, AI-2 QS modul 17, SUMO Mot1 rescue 0, AHR activator 19 and H9c2 protect -5.
For Cc1[nH][nH]c(=O)c1N=Nc1ccc(S(N)(=O)=O)cc1 the results were NR3A LBD binder -2, NTR1 ag 0, AI-2 QS modul -1, SUMO Mot1 rescue -19, AHR activator 2 and H9c2 protect -1.
Screening O=C(Nc1cccc(C(F)(F)F)c1)c1csc([C@@H]2O[C@H](CO)[C@H](O)[C@H](O)[C@H]2O)n1 returned H9c2 protect 10.
Screening O=C(C1CCN(C2CCN(Cc3ccsc3)CC2)CC1)N1CCOCC1 returned NR3A LBD binder 1, NTR1 ag -1, AI-2 QS modul 13, SUMO Mot1 rescue 12, AHR activator 9 and H9c2 protect 0.
Screening CC(=O)N/N=C(\C)c1cccc(C(F)(F)F)c1 returned NR3A LBD binder -1, NTR1 ag -1, AI-2 QS modul 39, SUMO Mot1 rescue 15, AHR activator 5 and H9c2 protect 0.
Screening Nc1ccn(C2OC(COC(=O)C34CC5CC(CC(C5)C3)C4)C(O)C2O)c(=O)n1 (stereo not given) returned NR3A LBD binder -1 and H9c2 protect 2.
NC(=O)c1nsc(C(=O)N(c2ccccc2F)C(C(=O)NCc2ccc(F)cc2)c2ccc(O)cc2)c1N (stereo not given) was read as NR3A LBD binder -9, NTR1 ag 6, AI-2 QS modul 4, SUMO Mot1 rescue -12, AHR activator 1 and H9c2 protect 52*.
`Fc1ccc(CNc2nc(-c3ccccc3)nc3ccccc23)cc1` gave NR3A LBD binder 21*, NTR1 ag 6, AI-2 QS modul 31 and H9c2 protect -12.
`CC(C)n1nc(C(=O)OCC(=O)c2c[nH]c3ccccc23)c2ccccc2c1=O` gave NR3A LBD binder 7, NTR1 ag 10, AI-2 QS modul 12, SUMO Mot1 rescue -6, AHR activator 16 and H9c2 protect 62*.
Screening CCC(=O)Nc1ccc(Br)cn1 returned NR3A LBD binder 233*, NTR1 ag 0, AI-2 QS modul 14, SUMO Mot1 rescue -32, AHR activator 0 and H9c2 protect 13.
Screening O=C(Cc1cccc(NC(=O)C2CCCN(C(=O)C3CCC3)C2)c1)Nc1cccc(C(=O)N2CCCC2)c1 (stereo not given) returned NR3A LBD binder 2, NTR1 ag 0, SUMO Mot1 rescue -5, AHR activator -1 and H9c2 protect -3.
For [O-][n+]1c(/C=C/c2ccccc2)ccc2ccccc21 the results were NR3A LBD binder 19*, NTR1 ag 26, AI-2 QS modul -13, SUMO Mot1 rescue -12 and H9c2 protect -15.
Screening O=C(Nc1ccccc1OC(F)F)c1oc2ccccc2c1COc1ccccc1 returned NR3A LBD binder -11, NTR1 ag 3, AI-2 QS modul 18, SUMO Mot1 rescue -1, AHR activator 49* and H9c2 protect 1.
For CSc1nc(COC(=O)NC(C)C)c(COC(=O)NC(C)C)n1Cc1ccccc1 the results were H9c2 protect 3.
For O=C(NCCCN1CCOCC1)c1cnccn1 the results were NR3A LBD binder 0, NTR1 ag 0, AI-2 QS modul 20, SUMO Mot1 rescue 4, AHR activator 0 and H9c2 protect 7.
Screening CCN(Cc1ccncc1)C(=O)c1cc(COc2c(F)cccc2F)on1 returned NR3A LBD binder 32*, NTR1 ag 0, AI-2 QS modul -2, SUMO Mot1 rescue 4, AHR activator 8 and H9c2 protect -5.

Assay outcomes: PubChem BioAssay, several laboratories
